# Measurements reported in PubChem BioAssay AID489017 (The Scripps Research Institute Molecular Screening Center, 2010).
# Active and inactive are the calls of the source. No rule for the calls is given here.
# Test system: Phorbol Ester
# Assay: receptor, enzyme and CYP inhibition profiling – biochemical, Ricerca HitProfilingScreen, CYP450, selectivity assay for S1P4 antagonist project, profiling panel (AID 489017)
# Details: Ricerca receptor/enzyme binding panel plus CYP450, at 10 µM, stronger effect = higher value
structure (smiles),measurement,value
CCc1cccc(CC)c1NC(=O)c1ccc(-c2cc(Cl)ccc2Cl)o1,inhibition,-12% (inactive)
